Assay results reported in PubChem BioAssay AID2284371 (EPA ToxCast).
Records with an inconclusive call do not appear. The source made the active and inactive calls. How the source made its calls: active means hit-call score of the fitted dose curve at least 0.9, where 1 is the maximum; inconclusive means response in the unintended direction; inactive means score below 0.9.

Assay: ATG_M_61_EcoTox2: Attagene TRANS-FACTORIAL EcoTox-2 HepG2 Assay for M61 Transcription Factor (Internal Marker)
Protocol: ATG_EcoTox2 is a cell-based, multiplexed assay created by modifying the existing Attagene TRANS-FACTORIAL system to include a panel of nuclear receptors from some or all the following species: human (Homo sapiens), african clawed frog (Xenopus laevis), rainbow trout (Oncorhynchus mykiss), japanese medaka (Oryzias latipes), and zebrafish (Danio rerio). The ECOTOX2-FACTORIAL format uses HepG2, a human liver cell line, with measurements taken at 24 hours after chemical dosing in a 24-well plate. ATG_M_61_EcoTox2 is one of 29 assay components calculated in the ATG_EcoTox2 assay. It is designed to make measurements of mRNA induction, a form of inducible reporter, as detected with fluorescence intensity signals by Reverse transcription polymerase chain reaction (RT-PCR) and Capillary electrophoresis technology.The assay endpoint ATG_M_61_EcoTox2 was analyzed in the positive analysis fitting direction relative to DMSO as the negative control and baseline of activity. Using a type of inducible reporter, measures of mRNA for gain-of-signal activity can be used to understand the background control at the transcription factor-level as they relate to the gene. Furthermore, this assay endpoint can be referred to as a secondary readout, because this assay has produced multiple assay endpoints where this one serves a background control function. To generalize the intended target to other relatable targets, this assay endpoint is annotated to the background measurement intended target family, where the subfamily is internal marker.
Human liver HepG2 cells are transiently transfected with multiple reporter transcription units (MRTUs) in 6-well plates using FuGene 6 reagent (Roche; 3 ml FuGene/1 mg DNA). The MRTU constructs are regulated by a cis-regulating element (promoter). Each RTU expresses a GAL4-UAS that regulates the transcription of a nearby target reporter gene sequence. A major difference between the CIS and TRANS system is that in CIS activities of endogenous TFs are measured, whereas the TRANS assay evaluates changes in activities of exogenous, chimeric NR-Gal4 proteins. […] At the end of 24 hour incubation, total RNA was isolated using TriZol reagent (Invitrogen). The isolated RNA is then reverse-transcribed using oligo(dT) primer and Mo-MLV reverse transcriptase (Invitrogen) with DNAse I (Ambion) treatment for 30 min. The one-tenth of the produced cDNA was amplified by PCR using Taq DNA polymerase (Invitrogen) and two reporter sequence-specific primers. The PCR products were fluorescently labeled by primer extension with 6-arboxyfluorescein (6-FAM) 5'-labeled reporter sequence-specific primer (2 min at 95 C, 20 s at 68 C and 10 min at 72 C) and these products were digested with 5U of HpaI (New England Biolabs) for 2h at 37 C. The fragments were purified using Qiaquick PCR columns (Qiagen), analyzed on an ABI 3130xL genetic analyzer (Applied Biosystems) with peak positions identified by using a set of X-rhodamine (ROX)-labeled MapMarker1000 molecular weight standards (BioVentures). The raw capillary electrophoresis data was processed using Attagraph software (Attagene).

SMILES	outcome
Cc1c(C)c2c(c(C)c1O)CCC(C)(COc1ccc(CC3SC(=O)NC3=O)cc1)O2 (stereo unspecified)	inactive
CN(CCOc1ccc(CC2SC(=O)NC2=O)cc1)c1ccccn1 (stereo unspecified)	inactive
Cc1cccc(Nc2cc(Cl)nc(SCC(=O)O)n2)c1C	inactive
C=C(c1ccc(C(=O)O)cc1)c1cc2c(cc1C)C(C)(C)CCC2(C)C	inactive
CC(C)(Oc1ccc(Cl)cc1)C(=O)O	inactive
CC(C)(Oc1ccc(C2CC2(Cl)Cl)cc1)C(=O)O (stereo unspecified)	inactive
C[C@]12C=CC(=O)C=C1CC[C@@H]1[C@@H]2C(=O)C[C@@]2(C)[C@H]1CC[C@]2(O)C(=O)CO	inactive
CC(C)(Oc1ccc(CCNC(=O)c2ccc(Cl)cc2)cc1)C(=O)O	inactive
CC(c1cc2ccccc2s1)N(O)C(N)=O (stereo unspecified)	inactive
CC(C)OC(=O)C(C)(C)Oc1ccc(C(=O)c2ccc(Cl)cc2)cc1	inactive
Cc1nc(-c2ccc(C(F)(F)F)cc2)sc1C(=O)NCc1ccc(OC(C)(C)C(=O)O)cc1	inactive
